Results taken from ChEMBL document CHEMBL3988442, “University of Dundee, Small-Polar-MMV Screening Library” (2021).
For part of these data: Entries with a potency or affinity are not part of this list.

Experiments:
[1] = target: Protein translocase subunit SecA (Escherichia coli (strain K12)) (UniProt P10408); test: Assay to Identify E. coli SecA ATPase Inhibitors; format: functional; design: scale not given: direction of the effect not stated beside the values; conditions: 30 µM
[2] = target: T1, Ubiquitin-activating enzyme e1, putative (Leishmania donovani (strain BPK282A1)) (UniProt E9BSI1); test: Leishmania donovani Ubiquitin Activating Enzyme (LdE1); format: functional; design: scale not given: direction of the effect not stated beside the values; conditions: 30 µM
T1 sequence (whole entry): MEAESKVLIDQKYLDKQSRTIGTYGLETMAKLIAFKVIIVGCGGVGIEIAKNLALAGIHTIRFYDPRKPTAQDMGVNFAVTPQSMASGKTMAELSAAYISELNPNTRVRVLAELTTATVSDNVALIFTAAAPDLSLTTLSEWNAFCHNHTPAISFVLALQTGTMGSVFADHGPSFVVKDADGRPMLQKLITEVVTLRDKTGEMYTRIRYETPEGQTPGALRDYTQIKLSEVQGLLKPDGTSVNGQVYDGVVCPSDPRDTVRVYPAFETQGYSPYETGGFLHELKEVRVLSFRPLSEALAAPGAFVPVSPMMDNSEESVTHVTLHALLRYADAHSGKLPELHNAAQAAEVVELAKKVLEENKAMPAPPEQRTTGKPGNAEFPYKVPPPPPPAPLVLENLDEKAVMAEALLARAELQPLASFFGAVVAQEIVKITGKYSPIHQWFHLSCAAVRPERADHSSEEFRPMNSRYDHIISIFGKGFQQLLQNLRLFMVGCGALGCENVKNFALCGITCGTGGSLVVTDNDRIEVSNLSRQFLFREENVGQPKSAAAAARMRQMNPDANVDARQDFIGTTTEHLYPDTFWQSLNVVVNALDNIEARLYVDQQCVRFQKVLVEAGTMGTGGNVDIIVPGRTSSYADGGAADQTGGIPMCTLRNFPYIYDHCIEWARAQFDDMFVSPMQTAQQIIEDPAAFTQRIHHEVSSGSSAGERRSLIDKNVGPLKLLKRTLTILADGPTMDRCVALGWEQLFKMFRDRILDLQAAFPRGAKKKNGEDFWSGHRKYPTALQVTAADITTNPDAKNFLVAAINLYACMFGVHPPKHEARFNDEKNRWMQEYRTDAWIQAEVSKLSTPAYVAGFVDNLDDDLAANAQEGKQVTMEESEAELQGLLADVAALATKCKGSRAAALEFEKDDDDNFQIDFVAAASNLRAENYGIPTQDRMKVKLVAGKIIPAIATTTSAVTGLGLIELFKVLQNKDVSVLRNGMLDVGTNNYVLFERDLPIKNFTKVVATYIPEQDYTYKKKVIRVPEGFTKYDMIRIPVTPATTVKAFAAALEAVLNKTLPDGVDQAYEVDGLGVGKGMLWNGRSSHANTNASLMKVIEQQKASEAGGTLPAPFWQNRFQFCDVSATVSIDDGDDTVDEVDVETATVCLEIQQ

[3] = target: T2, Aspartate--tRNA(Asp/Asn) ligase (Mycobacterium tuberculosis (strain ATCC 25618 / H37Rv)) (UniProt P9WFW3); test: Assay for Asp RNA synthetase-1 from Mycobacterium tuberculosis; format: functional; design: scale not given: direction of the effect not stated beside the values; conditions: 30 µM; also: in the data most compounds retested in dose-response had high values
T2 sequence (whole entry): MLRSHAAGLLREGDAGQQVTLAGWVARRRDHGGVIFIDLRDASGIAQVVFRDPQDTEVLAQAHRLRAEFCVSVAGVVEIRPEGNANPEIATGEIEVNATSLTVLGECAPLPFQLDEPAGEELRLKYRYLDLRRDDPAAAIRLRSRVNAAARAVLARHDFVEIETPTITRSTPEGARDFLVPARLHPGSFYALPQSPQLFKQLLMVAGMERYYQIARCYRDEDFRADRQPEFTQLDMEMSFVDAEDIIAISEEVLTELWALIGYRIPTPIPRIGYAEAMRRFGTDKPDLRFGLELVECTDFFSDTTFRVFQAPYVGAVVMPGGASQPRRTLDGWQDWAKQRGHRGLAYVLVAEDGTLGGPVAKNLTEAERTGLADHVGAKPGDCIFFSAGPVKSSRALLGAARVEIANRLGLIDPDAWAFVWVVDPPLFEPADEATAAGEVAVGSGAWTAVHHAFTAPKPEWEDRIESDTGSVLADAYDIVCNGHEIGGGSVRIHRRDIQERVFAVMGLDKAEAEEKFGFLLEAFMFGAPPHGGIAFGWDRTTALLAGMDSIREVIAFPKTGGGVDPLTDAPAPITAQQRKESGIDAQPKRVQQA

[4] = target: AMP-activated protein kinase, AMPK (Homo sapiens) (UniProt P54646+O43741+P54619+Q9UGJ0+Q9Y478+Q13131+Q9UGI9); test: AMP-dependent Kinase enzyme assay. An in vitro enzyme assay that detects ADP turnover that is directly proportional to AMPK activity. This uses naive AMPK that is activated during the assay with MK-8722; format: functional; design: scale not given: direction of the effect not stated beside the values; conditions: 30 µM
[5] = target: Sialic acid-binding Ig-like lectin 9 (Homo sapiens) (UniProt Q9Y336); test: Hs-Siglec9 ALPHAscreen SOP 20170721; design: scale not given: direction of the effect not stated beside the values; conditions: 10 µM
Sialic acid-binding Ig-like lectin 9 (Homo sapiens), sequence (Q9Y336 whole entry): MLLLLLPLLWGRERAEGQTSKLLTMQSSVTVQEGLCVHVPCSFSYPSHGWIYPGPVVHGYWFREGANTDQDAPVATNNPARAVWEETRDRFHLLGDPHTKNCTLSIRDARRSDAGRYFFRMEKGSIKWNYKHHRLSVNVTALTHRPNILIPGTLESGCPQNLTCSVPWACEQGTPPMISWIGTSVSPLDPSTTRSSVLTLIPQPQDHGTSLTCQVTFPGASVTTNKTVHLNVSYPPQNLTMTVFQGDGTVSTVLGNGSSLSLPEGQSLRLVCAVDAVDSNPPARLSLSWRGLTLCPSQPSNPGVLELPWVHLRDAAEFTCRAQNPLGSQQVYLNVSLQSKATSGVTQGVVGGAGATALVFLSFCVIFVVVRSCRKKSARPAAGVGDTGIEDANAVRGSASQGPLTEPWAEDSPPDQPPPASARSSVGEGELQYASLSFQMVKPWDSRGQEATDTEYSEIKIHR

Trypanosoma cruzi = test: Trypanosoma cruzi phosphomannomutase and mannose-1-phosphate guanylyltransferase assay; format: functional; design: scale not given: direction of the effect not stated beside the values; conditions: 10 µM
[6] = target: T3, Arginase-2, mitochondrial (Homo sapiens) (UniProt P78540); test: in vitro enzyme assay to detect the production of urea directly proportional to the activity of Arginase II; format: functional; design: scale not given: in the data most compounds retested in dose-response had high values
T3 sequence (whole entry): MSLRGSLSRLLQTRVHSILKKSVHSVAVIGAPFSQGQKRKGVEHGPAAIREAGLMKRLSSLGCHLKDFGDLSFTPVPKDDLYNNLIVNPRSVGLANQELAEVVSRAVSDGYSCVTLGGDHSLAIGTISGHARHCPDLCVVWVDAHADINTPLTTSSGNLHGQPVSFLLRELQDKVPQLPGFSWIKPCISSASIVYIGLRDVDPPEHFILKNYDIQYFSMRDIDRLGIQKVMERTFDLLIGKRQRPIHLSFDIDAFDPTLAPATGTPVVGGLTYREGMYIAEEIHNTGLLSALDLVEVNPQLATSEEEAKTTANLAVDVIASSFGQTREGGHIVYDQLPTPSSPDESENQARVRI

[7] = target: T4, Proteasome subunit beta (Trypanosoma cruzi) (UniProt O96673); test: Trypanosoma cruzi proteasome chymotrypsin-like activity (TcProtChymo) assay.; format: functional; design: scale not given: in the data most compounds retested in dose-response had high values; conditions: 9.37 µM
T4 sequence (whole entry): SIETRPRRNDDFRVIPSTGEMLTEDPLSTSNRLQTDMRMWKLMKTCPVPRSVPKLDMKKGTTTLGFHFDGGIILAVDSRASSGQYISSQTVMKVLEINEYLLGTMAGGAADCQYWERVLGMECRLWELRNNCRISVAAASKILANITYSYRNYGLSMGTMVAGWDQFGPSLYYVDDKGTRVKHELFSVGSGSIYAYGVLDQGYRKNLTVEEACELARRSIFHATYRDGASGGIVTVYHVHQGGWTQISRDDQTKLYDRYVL

Homo sapiens = species on record: Homo sapiens; test: To identify inhibition of the IFN signalling (Jak-Stat) pathway via expression of an eGFP reporter gene under the control of an IFN-stimulated response element (ISRE) containing MxA promoter.; format: functional; design: scale not given: direction of the effect not stated beside the values; conditions: 30 µM
[8] = target: Shiga toxin 2 (Escherichia coli O157:H7) (UniProt P09385+P09386); test: E. coli 0.157:H7 Shiga Toxin SOP - stx2 screening assay; format: functional; design: scale not given: direction of the effect not stated beside the values; conditions: 30 µM
[9] = target: T5, Tyrosyl-tRNA synthetase, putative (Trypanosoma cruzi (strain CL Brener)) (UniProt Q4DSP6); test: Trypanosoma cruzi tyrosyl tRNA synthetase (TcYRS) _High Tyrosine SOP; format: functional; design: scale not given: in the data most compounds retested in dose-response had high values; conditions: 30 µM
T5 sequence (whole entry): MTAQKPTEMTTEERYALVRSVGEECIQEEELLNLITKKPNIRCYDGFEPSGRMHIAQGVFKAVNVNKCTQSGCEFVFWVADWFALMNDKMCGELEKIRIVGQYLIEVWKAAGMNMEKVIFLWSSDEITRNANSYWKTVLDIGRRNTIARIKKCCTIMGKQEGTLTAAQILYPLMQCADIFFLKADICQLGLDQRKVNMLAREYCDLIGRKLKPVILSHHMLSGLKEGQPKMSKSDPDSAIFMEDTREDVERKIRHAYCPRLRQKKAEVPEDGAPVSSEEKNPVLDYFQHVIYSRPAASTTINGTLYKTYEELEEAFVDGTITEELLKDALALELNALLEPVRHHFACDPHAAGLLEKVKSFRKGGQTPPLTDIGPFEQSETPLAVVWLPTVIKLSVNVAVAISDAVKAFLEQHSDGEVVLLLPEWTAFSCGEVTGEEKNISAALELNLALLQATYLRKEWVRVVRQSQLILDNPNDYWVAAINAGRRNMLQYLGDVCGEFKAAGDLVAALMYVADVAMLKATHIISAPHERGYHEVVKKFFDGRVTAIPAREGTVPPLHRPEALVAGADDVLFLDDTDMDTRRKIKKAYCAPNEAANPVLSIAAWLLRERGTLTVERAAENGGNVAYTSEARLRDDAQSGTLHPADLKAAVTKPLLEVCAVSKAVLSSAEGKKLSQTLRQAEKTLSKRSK

[10] = target: T5, Tyrosyl-tRNA synthetase, putative (Trypanosoma cruzi (strain CL Brener)); test: Trypanosoma cruzi tyrosyl tRNA synthetase (TcYRS) SOP; format: functional; design: scale not given: direction of the effect not stated beside the values; conditions: 30 µM
[11] = target: Chromo domain-containing protein 1 (Saccharomyces cerevisiae (strain ATCC 204508 / S288c) (Baker's yeast)) (UniProt P32657); test: ScCHD-1 Enzyme Inhibition Assay; format: functional; design: scale not given: in the data most compounds retested in dose-response had high values; conditions: 30 µM
Chromo domain-containing protein 1 (Saccharomyces cerevisiae (strain ATCC 204508 / S288c) (Baker's yeast)), sequence (P32657 whole entry, the tested form may be a part): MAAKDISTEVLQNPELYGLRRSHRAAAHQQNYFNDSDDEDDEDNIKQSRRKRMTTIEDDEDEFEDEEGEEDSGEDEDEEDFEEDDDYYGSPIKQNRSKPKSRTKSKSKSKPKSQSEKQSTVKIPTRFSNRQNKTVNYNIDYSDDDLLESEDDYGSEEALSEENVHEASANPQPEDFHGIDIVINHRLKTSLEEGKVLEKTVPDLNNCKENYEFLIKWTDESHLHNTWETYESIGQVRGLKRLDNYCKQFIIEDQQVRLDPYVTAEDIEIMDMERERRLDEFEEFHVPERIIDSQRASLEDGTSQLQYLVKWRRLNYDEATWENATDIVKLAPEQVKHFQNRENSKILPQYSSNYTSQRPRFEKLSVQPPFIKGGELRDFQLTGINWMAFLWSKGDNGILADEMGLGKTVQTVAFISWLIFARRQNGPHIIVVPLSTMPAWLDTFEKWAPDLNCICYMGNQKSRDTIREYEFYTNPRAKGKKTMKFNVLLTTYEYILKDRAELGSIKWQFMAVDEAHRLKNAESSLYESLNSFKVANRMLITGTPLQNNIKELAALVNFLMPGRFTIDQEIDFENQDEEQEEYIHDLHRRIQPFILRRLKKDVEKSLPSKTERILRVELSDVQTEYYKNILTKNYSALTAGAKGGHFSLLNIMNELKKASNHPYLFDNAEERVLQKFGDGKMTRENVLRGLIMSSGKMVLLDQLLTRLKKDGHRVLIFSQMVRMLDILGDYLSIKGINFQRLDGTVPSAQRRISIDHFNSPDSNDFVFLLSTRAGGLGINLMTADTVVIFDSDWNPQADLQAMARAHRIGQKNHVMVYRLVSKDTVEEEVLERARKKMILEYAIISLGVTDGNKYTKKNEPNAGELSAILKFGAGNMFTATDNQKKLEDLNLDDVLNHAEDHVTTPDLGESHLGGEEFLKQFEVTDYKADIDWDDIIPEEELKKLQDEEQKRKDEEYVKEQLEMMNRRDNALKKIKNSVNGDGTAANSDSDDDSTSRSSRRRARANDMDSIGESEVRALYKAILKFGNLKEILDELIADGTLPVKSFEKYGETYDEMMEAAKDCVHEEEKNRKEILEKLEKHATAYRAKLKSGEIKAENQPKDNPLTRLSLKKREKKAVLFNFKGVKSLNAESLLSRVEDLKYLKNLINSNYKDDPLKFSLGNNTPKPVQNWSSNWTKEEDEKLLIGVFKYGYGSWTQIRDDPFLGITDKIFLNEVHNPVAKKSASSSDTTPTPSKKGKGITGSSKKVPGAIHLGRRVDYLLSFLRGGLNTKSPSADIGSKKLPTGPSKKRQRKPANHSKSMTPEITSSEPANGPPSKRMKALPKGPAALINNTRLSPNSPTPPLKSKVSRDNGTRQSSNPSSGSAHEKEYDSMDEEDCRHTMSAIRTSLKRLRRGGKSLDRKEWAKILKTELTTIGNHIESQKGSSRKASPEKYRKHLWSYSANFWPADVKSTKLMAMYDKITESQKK

[12] = target: T6, Methionyl-tRNA synthetase, putative (Leishmania donovani (strain BPK282A1)) (UniProt E9BF75); test: Leishmania donovani Methionine tRNA synthetase (LdMetRS):v7. Dose response assay; format: functional; design: conc 80 nM, time 150 minutes
T6 sequence (whole entry): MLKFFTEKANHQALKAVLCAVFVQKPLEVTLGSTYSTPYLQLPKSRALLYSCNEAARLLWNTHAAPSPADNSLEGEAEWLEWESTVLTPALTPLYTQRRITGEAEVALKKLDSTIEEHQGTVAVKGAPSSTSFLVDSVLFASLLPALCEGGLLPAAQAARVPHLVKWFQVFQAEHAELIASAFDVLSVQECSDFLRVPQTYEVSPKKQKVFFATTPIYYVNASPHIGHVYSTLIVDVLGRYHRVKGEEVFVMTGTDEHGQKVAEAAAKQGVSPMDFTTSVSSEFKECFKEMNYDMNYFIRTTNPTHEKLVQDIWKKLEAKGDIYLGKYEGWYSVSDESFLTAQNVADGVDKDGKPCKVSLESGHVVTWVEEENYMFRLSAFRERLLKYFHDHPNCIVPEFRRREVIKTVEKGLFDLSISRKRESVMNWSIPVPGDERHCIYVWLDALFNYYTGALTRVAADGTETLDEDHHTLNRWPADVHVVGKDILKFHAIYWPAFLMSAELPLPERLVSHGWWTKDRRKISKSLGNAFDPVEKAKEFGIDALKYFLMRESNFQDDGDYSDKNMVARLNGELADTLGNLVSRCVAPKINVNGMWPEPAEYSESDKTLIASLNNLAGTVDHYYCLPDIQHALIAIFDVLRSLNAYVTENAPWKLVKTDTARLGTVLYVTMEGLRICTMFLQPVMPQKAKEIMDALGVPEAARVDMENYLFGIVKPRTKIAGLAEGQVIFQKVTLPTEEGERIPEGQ

Protein translocase subunit SecA (Escherichia coli (strain K12)), sequence (P10408 whole entry): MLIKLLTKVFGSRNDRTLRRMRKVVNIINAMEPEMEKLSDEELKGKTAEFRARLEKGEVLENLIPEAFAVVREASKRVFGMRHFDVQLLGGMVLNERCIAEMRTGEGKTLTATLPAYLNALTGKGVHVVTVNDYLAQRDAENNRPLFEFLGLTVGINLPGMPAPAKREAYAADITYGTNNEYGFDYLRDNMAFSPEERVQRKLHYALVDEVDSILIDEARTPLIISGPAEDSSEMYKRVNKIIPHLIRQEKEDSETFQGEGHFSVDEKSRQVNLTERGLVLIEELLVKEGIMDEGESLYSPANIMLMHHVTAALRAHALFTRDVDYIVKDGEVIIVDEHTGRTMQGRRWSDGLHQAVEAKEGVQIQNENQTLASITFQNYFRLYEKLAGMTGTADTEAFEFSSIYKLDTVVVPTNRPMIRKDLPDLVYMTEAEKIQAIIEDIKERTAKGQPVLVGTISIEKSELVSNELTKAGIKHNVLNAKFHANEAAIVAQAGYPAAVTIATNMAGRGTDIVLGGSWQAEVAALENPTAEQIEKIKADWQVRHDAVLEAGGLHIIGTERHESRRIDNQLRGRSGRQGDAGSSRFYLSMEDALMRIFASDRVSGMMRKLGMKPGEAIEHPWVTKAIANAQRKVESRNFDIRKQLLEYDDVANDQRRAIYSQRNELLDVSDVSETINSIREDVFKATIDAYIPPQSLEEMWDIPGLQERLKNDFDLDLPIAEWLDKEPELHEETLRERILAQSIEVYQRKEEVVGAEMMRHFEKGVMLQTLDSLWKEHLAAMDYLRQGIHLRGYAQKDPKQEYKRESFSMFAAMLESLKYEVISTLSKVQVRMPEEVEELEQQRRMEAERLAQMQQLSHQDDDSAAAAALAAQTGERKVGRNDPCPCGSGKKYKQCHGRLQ

Compound: Cc1cc(CC(=O)N2CCN(CC3CC3)[C@@H]3CS(=O)(=O)C[C@@H]32)ccc1F
- Percent Effect [1]: -1.82%
- Percent Effect [2]: 6.94%
- Percent Effect [3]: 3.29%
- Percent Effect [4]: 35.7%
- Percent Effect [5]: -0.65%
- Percent Effect (Trypanosoma cruzi): 0.0972%
- Percent Effect ([6]; 33.3 µM): 3.53%
- Percent Effect [7]: 7.02%
- Percent Effect (Homo sapiens): -1.41%
- Percent Effect [8]: 1.5%
- Percent Effect [9]: 7.37%
- Percent Effect [10]: -15.4%
- Percent Effect [11]: -3.03%

Compound: COc1ccc(Cl)cc1Cl
- PXC50 ([12]; MAX_EFFECT 11.87904968): < 3
- PXC50 ([12]; MAX_EFFECT 16.92015209): < 3

Compound: O=C1CSC(c2ccsc2)c2c(n(C3CCOCC3)[nH]c2=O)N1 (configuration not stated)
- Percent Effect [1]: -1.28%
- Percent Effect [2]: 14.7%
- Percent Effect [3]: -2.38%
- Percent Effect [4]: -5.51%
- Percent Effect [5]: 3.3%
- Percent Effect (Trypanosoma cruzi): -0.589%
- Percent Effect ([6]; 30 µM): 7.03%
- Percent Effect ([6]; 33.3 µM): 94.2%
- Percent Effect [7]: 8.13%
- Percent Effect (Homo sapiens): 6.12%
- Percent Effect [8]: -12.8%
- Percent Effect [9]: 6.35%
- Percent Effect [10]: 12.8%
- Percent Effect [11]: -11.9%

Compound: CCOCC(O)CN1CCN(C(=O)Cc2ccc(C)nc2)CC1 (configuration not stated)
- Percent Effect [1]: -0.896%
- Percent Effect [2]: 18.4%
- Percent Effect [3]: -0.811%
- Percent Effect [4]: 1.93%
- Percent Effect [5]: 7.02%
- Percent Effect (Trypanosoma cruzi): -3.38%
- Percent Effect ([6]; 33.3 µM): 3.83%
- Percent Effect [7]: 15.9%
- Percent Effect (Homo sapiens): 10.3%
- Percent Effect [8]: 27%
- Percent Effect [9]: 11.3%
- Percent Effect [10]: 17.1%
- Percent Effect [11]: -5.52%

Compound: Cc1cc(C(F)(F)F)nc(N2CCN3CCCC3C2)n1 (configuration not stated)
- PXC50 ([12]; MAX_EFFECT 10.18276762): < 4
- PXC50 ([12]; MAX_EFFECT 10.96605744): < 4

Compound: Cc1nc(C2(NCC(=O)NC(=O)NCc3cccs3)CCCCC2)no1
- Percent Effect [1]: -4.13%
- Percent Effect [2]: 15.8%
- Percent Effect [3]: -4.16%
- Percent Effect [4]: -2.76%
- Percent Effect [5]: -3.65%
- Percent Effect (Trypanosoma cruzi): 2.82%
- Percent Effect ([6]; 33.3 µM): -3.55%
- Percent Effect [7]: -0.479%
- Percent Effect (Homo sapiens): 7.32%
- Percent Effect [8]: 5.13%
- Percent Effect [9]: 2.13%
- Percent Effect [10]: 15.6%
- Percent Effect [11]: -4.77%
